# Screening data as filed in PubChem.
# Hits are enriched below; roughly 3.7% of the tested compounds scored in any of these assays.
# HTT prom inh – HTT promoter inhibition; HEK293 HTT promoter firefly luciferase reporter, 24 h; Potency, µM (doses to about 57.5 µM), for the others: top-dose activity change, negative = inhibition, most hits filed as inhibitors; hit rate 0.93% among 48,000; AID 1508623; also: potency is read from the fitted curve at half-maximal effect; nearly all actives have a fitted effect of over 50% in size
#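 HEK293 cells carrying firefly luciferase reporters were seeded at 2,500 per well in Opti-MEM and cultured for 24 h. They were then treated with compounds at up to 57.5 uM final for 24 h at 37 degrees C before Dual-Glo luminescence readout.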
# DRV1 agonist – activates human resolvin D1 receptor GPR32; O75388; CHO-K1 GPR32 beta-arrestin PathHunter luminescence, 90 min; zero percent set by DMSO-only wells; activation, % at 76.9 µM; hit rate 2.5% among 48,000; AID 1346428;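 active = activation of at least 60% and not above a set upper limit, about 1 call in 100 departs from these limits; inconclusive = activation of 40% to 60%, or above that upper limit; inactive = activation under 40%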; also: 0% is about no effect
#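 Cells are plated overnight, treated with compounds in DMSO for 90 minutes at 37 °C, and developed with PathHunter detection reagent for 1 hour before luminescence is read; signal reflects beta-arrestin binding to GPR32 in engineered CHO-K1 cells.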
# FH mod – Identification of activators of human fumarate hydratase by quantitative high-throughput screening; Fumarate hydratase, mitochondrial (Homo sapiens), P07954; AID 1347055, 2019; Potency, µM (doses to about 79.9 µM), for inactives: at the highest dose activity change, negative = inhibition, hits mostly inhibitors; FH coupled MDH/diaphorase resazurin fluorescence, 15 min; hit rate 0.22% among 54,000; also: potency is read from the fitted curve at half-maximal effect; % is scaled to controls: 0 for no effect and ±100 for the full control effect; the screen sought activators but most active calls are inhibition curves; nearly all actives have a fitted effect of over 45% in size
# B2AR arrestin ag – beta-arrestin recruitment by human beta2-adrenergic receptor ligands; P07550; HTLA Tango cells, beta-arrestin recruitment, luciferase luminescence, 18 h; Potency, µM (highest dose often 46.1 µM), usual class: activators; 44,000 tested, under 10 active; AID 1347077;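 also: potency is read from the fitted curve at half-maximal effect; 0% = DMSO and full agonism = EC100 isoproterenol or metaproterenol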
#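 Receptor–beta-arrestin recruitment read by tTA-responsive luciferase: compound titrations (up to 46 µM) incubated 18 h with Tango cells, then luminescent substrate 15 min at room temperature. Concentration-response fits classified by r2, efficacy and activity.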
# HTT-AS act – activators of huntingtin-antisense promoter activity; HEK293 HTT-AS promoter firefly luciferase reporter, 24 h; response scale: percent change from vehicle, -100% = no light; Potency, µM (series often up to 57.5 µM), for the others: top-dose activity change, positive = activation, most hits filed as activators; hit rate 0.24% among 48,000; AID 1508624; also: potency is read from the fitted curve at half-maximal effect; nearly all actives have a fitted effect of over 55% in size
#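 Quantitative HTS used concentration series of up to 57.5 uM final on HEK293 luciferase reporter cells, 24 h at 37 degrees C. Readout was Dual-Glo firefly luminescence.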
# GALC G270D up – enhancers of human galactocerebrosidase G270D mutant activity in cells; P54803; Potency, µM (titrated, usually from 57.5 µM), actives largely listed as activators; 145M-Twi-hGALC-G270D cells, HMU-beta-Gal fluorescence, 48 h; hit rate 0.1% among 45,000; also: potency is read from the fitted curve at half-maximal effect; 0% is about no effect; nearly all actives have a fitted effect of over 65% in size
# Target sequence (P54803 whole entry G286D): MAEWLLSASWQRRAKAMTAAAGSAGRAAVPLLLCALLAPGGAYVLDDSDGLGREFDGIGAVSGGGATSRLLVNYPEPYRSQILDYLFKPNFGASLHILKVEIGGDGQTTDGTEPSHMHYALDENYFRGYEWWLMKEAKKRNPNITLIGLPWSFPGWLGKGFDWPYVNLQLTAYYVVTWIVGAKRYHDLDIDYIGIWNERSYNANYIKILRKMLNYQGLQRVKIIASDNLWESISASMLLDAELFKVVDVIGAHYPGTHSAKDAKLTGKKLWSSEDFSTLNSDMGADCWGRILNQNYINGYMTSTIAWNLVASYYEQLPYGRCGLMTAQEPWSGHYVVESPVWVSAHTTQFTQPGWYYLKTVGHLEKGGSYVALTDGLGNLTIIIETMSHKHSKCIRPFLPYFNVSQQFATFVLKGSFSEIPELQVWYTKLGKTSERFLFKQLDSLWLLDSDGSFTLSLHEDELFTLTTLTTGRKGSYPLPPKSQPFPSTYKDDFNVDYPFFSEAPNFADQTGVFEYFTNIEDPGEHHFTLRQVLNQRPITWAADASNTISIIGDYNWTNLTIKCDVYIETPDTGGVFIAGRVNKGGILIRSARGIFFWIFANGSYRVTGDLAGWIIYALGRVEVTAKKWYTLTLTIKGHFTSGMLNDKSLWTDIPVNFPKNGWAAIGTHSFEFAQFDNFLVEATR
#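 qHTS, 1536-well; 145M-Twi-hGALC-G270D cells (WT line also made) in DMEM/F12 + 10% FBS; compound incubation on live cells; HMU-β-gal 0.1 mM final, pH 5.2, NaTC; carbonate stop; fluorescence increase = enhanced residual activity.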
# Numbers without * were called inactive; i = inactive; ? = inconclusive; / = not tested or not shown; [ ] = remark or other dose. Unless noted, calls follow the shape of the dose curve; as a rule, active = well fitted curve in the direction sought with a large enough effect; inconclusive = small, poorly fitted or top-dose-only effect, or another doubt; inactive = no such curve, though single readings can be large; an effect the other way counts as inactive or inconclusive.
SMILES,HTT prom inh,DRV1 agonist,FH mod,B2AR arrestin ag,HTT-AS act,GALC G270D up
CCOC(=O)c1ccc(NC(=O)c2cnc(N3CCCC3)nc2C)cc1,-21%,96*,-5%,i,-9%,i
Cc1oc(-c2ccc(C(=O)NCc3ccccc3Cl)cc2)nc1CN1CCc2ccccc21,14µM*,-2,-13%,i,-34%,i
C[C@]1(CO)CCC[C@]2(C)C3=C(CCC12)COC3 (stereo partly specified),/,/,5%,/,/,/
CC1(c2ccccc2)CC(C)(C)N(C(=O)c2ccccc2Cl)c2ccccc21 (stereo unspecified),-28%,-1,-9%,i,-39%,i
COc1ccc(Nc2nc3ccccc3nc2NS(=O)(=O)c2ccc(C)cc2)c(OC)c1,-1%,-9,-4%,i,-13%,i
Cc1ccccc1-c1ncnn1-c1sc2c(c1C#N)CCCCC2,1%,106*,-19%,i,11%,i
O=C(Nc1cc(-c2nc3cc(Cl)ccc3o2)ccc1Cl)c1cccc2ccccc12,25%,-1,14%,i,18µM*,i
O=C(Nc1ccc2nc(SCc3ccccc3)sc2c1)c1ccccc1F,-26%,27,-2%,i,-14%,i
CCOc1ccc(CCNC(=O)CCc2c(C)nc3cc(-c4ccccc4OC)nn3c2C)cc1,13µM*,-10,-26%,i,-81%,i
Cc1ccc2c(c1)-c1c(cnn1CC(=O)N1CCN(c3ccccc3F)CC1)CO2,-13%,-14,-2%,i,-9%,i
O=C(CCNS(=O)(=O)c1ccc2c(c1)CCN2C(=O)C1CC1)Nc1ccc(F)cc1F,?,85*,7%,i,-27%,i
CCC(=O)N1CCc2cc(S(=O)(=O)CCC(=O)Nc3ccc(Cl)c(C(F)(F)F)c3)ccc21,?,88*,1%,i,-41%,i
CN1C(=O)c2ccccc2C1=O,8%[116 µM],14,9%,/,-3%[116 µM],i
COc1ccc(Nc2c3c(nc4nncn24)CCC3)cc1OC,-28%,93*,2%,i,-27%,i
COc1ccc(CCNS(=O)(=O)c2ccc(F)c(C(=O)Nc3ccc(Cl)cc3)c2)cc1OC,?,64*,-26%,i,-42%,i
COc1ccc2c(C)c(CCC(=O)NCCc3ccc(Cl)cc3)c(=O)oc2c1,/,108*,/,i,/,/
Cc1cc(C)cc(NC(=O)Cn2c(=O)oc3cc(S(=O)(=O)N4CCCC4)ccc32)c1,?,-30,-14%,i,-33%,i
CC(=O)O[C@@H]1C2=C(O)C(=O)[C@](C)(OC(C)=O)C(=O)C2=CO[C@@]12O[C@@H](C)CC[C@H]2OC(C)=O,/,/,2%[53.3 µM],/,/,/
O=S(=O)(c1ccccc1)n1nc(-c2ccccc2)nc1NCc1ccc(Cl)cc1,-13%,-4,-30%,i,-11%,i
COc1ccc(S(=O)(=O)Cc2ccc(C(=O)NC3CCCCC3)o2)cc1,-35%,89*,-7%,i,-34%,i
CN1CCc2c(sc3c2C(=O)NC(c2ccc(OC(=O)c4ccc(C(C)(C)C)cc4)cc2)N3)C1 (stereo unspecified),?,65*,?,i,-73%,i
CC(C)(C)c1ccc(S(=O)(=O)Nc2ccc(-n3ccnc3)cc2)cc1,/,/,-15%,/,/,/
O=S(c1cc(Cl)cc(Cl)c1O)c1cc(Cl)cc(Cl)c1O,-4%,5,-17%[53.3 µM],/,-5%,i
CC(C)=CCC[C@](C)(O[C@@H]1O[C@H](CO[C@@H]2O[C@@H](CO)[C@H](O)[C@H]2O)[C@@H](O)[C@H](O)[C@H]1O)[C@H]1CC[C@]2(C)[C@@H]1[C@H](O)C[C@@H]1[C@@]3(C)CC[C@H](O[C@@H]4O[C@H](CO)[C@@H](O)[C@H](O)[C@H]4O[C@@H]4O[C@H](CO)[C@@H](O)[C@H](O)[C@H]4O)C(C)(C)[C@@H]3CC[C@]12C,/,/,8%[53.3 µM],/,/,/
CC(C)(C)C1CCc2c(sc(NC(=O)Cn3nnc(-c4ccccc4Cl)n3)c2C#N)C1 (stereo unspecified),-1%,89*,?,i,1%,i
SMILES,HTT prom inh,DRV1 agonist,FH mod,B2AR arrestin ag,HTT-AS act,GALC G270D up
CCOC(=O)c1ccc(NC(=O)c2cc3cc(C)ccc3n2C)cc1,?,72*,-3%,i,-17%,i
Cc1ccccc1-c1nc2scc(CCNS(=O)(=O)c3ccccc3)n2n1,-37%,75*,-25%,i,-16%,i
Cn1c(=O)oc2cc(S(=O)(=O)NC(Cc3ccccc3)C(=O)NCc3ccc(F)cc3)ccc21 (stereo unspecified),-7%,-6,9%,i,14%,i
Cc1cc(N2CCN(C)CC2)nc2ccc(NC(=O)Nc3cccc(Cl)c3)cc12,7%,93*,-10%,i,-1%,i
C=C(C)[C@@H]1CC[C@](C)(O)[C@@H](OC(=O)c2ccccc2)C1,/,/,3%,/,/,/
Cc1cccc(NC(=O)CCNS(=O)(=O)c2ccc3c(c2)CCN3C(=O)C2CC2)c1,-4%,5,-8%,i,-3%,i
Cc1cccc(NC(=O)Nc2ccc(F)cc2)n1,17%,-11,-9%,i,?,i
CCN(c1ccccc1)S(=O)(=O)c1ccc2[nH]cc(C(=O)NC3CCCCC3)c(=O)c2c1,?,29,-18%,i,-39%,i
COc1cc(NC(=O)c2nnn(Cc3ccc(F)cc3)c2N)cc(OC)c1,?,79*,2%,i,0%,i
CC(C)(C)C1CCc2nc(NC(=O)c3cccc(Cl)c3)sc2C1 (stereo unspecified),0.35µM*,-10,?,i,-76%,i
COc1cc(C(C)=O)ccc1OCCCN1CCC(c2noc3cc(F)ccc23)CC1,-3%,71*,4%[53.3 µM],/,4%,i
NC(=O)C1CCN(c2ncnc3c2cnn3-c2cccc(Cl)c2)CC1,4.5µM*,11,-7%,i,-59%,i
Cc1cccc(CNS(=O)(=O)c2ccc(-c3coc(C)n3)cc2)c1,?,98*,1%,i,-31%,i
Cc1nc2sccn2c(=O)c1S(=O)(=O)Nc1ccc(N2CCOCC2)c(Cl)c1,?,16,-16%,i,-27%,i
CC(C)c1ccc2oc3nc(N)c(C(=O)O)cc3c(=O)c2c1,28%,104*,-10%[53.3 µM],/,?,i
NC(=O)CSc1nc2ccc(NC(=O)COc3ccccc3)cc2s1,-8%,70*,-5%,i,?,i
